This is part of a sample that, as a whole, favours compounds with a hit. Of some 83,000 tested, about 20% had one in any assay.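 In brief: 96-well plates, 48 h treatment, single concentration, percent growth endpoint.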 Activity calls are given as the source filed them. The calls were made as follows: active = growth percent below 10; inactive = the rest.
Assays:
Experiment in all cases: NCI-60 one-dose screen, 48 h (100 = growth as untreated, 0 = no growth, -100 = all killed)
SR leukemia = conditions: 10 µM unless noted
RPMI-8226 leukemia = conditions: 10 µM unless noted
OVCAR-8 ovarian = conditions: 10 µM unless noted
OVCAR-5 ovarian = conditions: 10 µM unless noted
OVCAR-4 ovarian = conditions: 10 µM unless noted
SK-OV-3 ovarian = conditions: 10 µM unless noted
IGROV1 ovarian = conditions: 10 µM unless noted
OVCAR-3 ovarian = conditions: 10 µM unless noted
HS 578T breast = conditions: 10 µM
NCI/ADR-RES ovarian = conditions: 10 µM unless noted
T-47D breast = conditions: 10 µM unless noted
BT-549 breast = conditions: 10 µM unless noted
MDA-MB-435 melanoma = conditions: 10 µM unless noted
SW-620 colon = conditions: 10 µM unless noted
MCF7 breast = conditions: 10 µM unless noted
HCT-116 colon = conditions: 10 µM unless noted
HCC-2998 colon = conditions: 10 µM
KM12 colon = conditions: 10 µM unless noted

Measured: growth

CC(C)c1ccc(/C=N/Nc2nc3ccccc3s2)cc1
inactive: SR leukemia 89.9% | RPMI-8226 leukemia 88.4% | OVCAR-8 ovarian 87.5% | OVCAR-5 ovarian 102% | OVCAR-4 ovarian 81.4% | SK-OV-3 ovarian 89.4% | IGROV1 ovarian 70% | OVCAR-3 ovarian 88.7% | HS 578T breast 92.8% | NCI/ADR-RES ovarian 92.6% | T-47D breast 78.2% | BT-549 breast 99% | MDA-MB-435 melanoma 107% | SW-620 colon 102% | MCF7 breast 76.2% | HCT-116 colon 89% | HCC-2998 colon 104% | KM12 colon 89%

Cc1ccc(-c2nc3ccc(Cl)cn3c2NC2CCCCC2)o1
inactive: SR leukemia 54.3% | RPMI-8226 leukemia 51.1% | OVCAR-8 ovarian 92.7% | OVCAR-5 ovarian 108% | OVCAR-4 ovarian 71% | SK-OV-3 ovarian 72.1% | IGROV1 ovarian 62.1% | OVCAR-3 ovarian 89.7% | HS 578T breast 88.2% | NCI/ADR-RES ovarian 86.2% | T-47D breast 58.1% | BT-549 breast 105% | MDA-MB-435 melanoma 97.2% | SW-620 colon 82.9% | MCF7 breast 72.1% | HCT-116 colon 56.1% | HCC-2998 colon 102% | KM12 colon 89.2%

COC(=O)[C@]12CC[C@@H](C)[C@H](C)[C@@H]1C1=CC[C@@H]3[C@@]4(C)C(c5cnco5)=C[C@@](C)(CO)C4=CC[C@@]3(C)[C@]1(C)CC2
inactive: SR leukemia 21.1% | RPMI-8226 leukemia 26.1% | OVCAR-8 ovarian 60.8% | OVCAR-5 ovarian 78.8% | OVCAR-4 ovarian 40.6% | SK-OV-3 ovarian 67.2% | IGROV1 ovarian 77.6% | OVCAR-3 ovarian 50.1% | HS 578T breast 72.8% | NCI/ADR-RES ovarian 53.9% | T-47D breast 14.7% | BT-549 breast 56.4% | MDA-MB-435 melanoma 60.5% | SW-620 colon 50.9% | MCF7 breast 37.1% | HCT-116 colon 22.6% | HCC-2998 colon 45.5% | KM12 colon 37.2%

Clc1ccc(C(Cn2ccnc2)OCc2ccsc2Cl)c(Cl)c1 (stereo not drawn)
active: MDA-MB-435 melanoma -0.595%
inactive: SR leukemia 17.3% | RPMI-8226 leukemia 37.6% | OVCAR-8 ovarian 57.2% | OVCAR-5 ovarian 68.9% | OVCAR-4 ovarian 52.7% | SK-OV-3 ovarian 70.7% | IGROV1 ovarian 40.9% | OVCAR-3 ovarian 55.7% | HS 578T breast 30.8% | NCI/ADR-RES ovarian 23.1% | T-47D breast 43.5% | BT-549 breast 40% | SW-620 colon 45.1% | MCF7 breast 43.7% | HCT-116 colon 26.3% | HCC-2998 colon 53.8% | KM12 colon 24.6%

CC12O[C@H](C[C@@H](OC(=O)CCC(=O)O)[C@H]1O)n1c3ccccc3c3c4c(c5c6ccccc6n2c5c31)C(=O)NC4=O
active: SR leukemia 0.804% | SK-OV-3 ovarian -8.63% | BT-549 breast -1.04% | MDA-MB-435 melanoma 8.34%
inactive: RPMI-8226 leukemia 58.7% | OVCAR-8 ovarian 37.7% | OVCAR-5 ovarian 69.3% | OVCAR-4 ovarian 68% | IGROV1 ovarian 20.4% | OVCAR-3 ovarian 27.9% | HS 578T breast 19.2% | NCI/ADR-RES ovarian 58.7% | T-47D breast 35.8% | SW-620 colon 36.2% | MCF7 breast 19.2% | HCT-116 colon 35.6% | HCC-2998 colon 41.3% | KM12 colon 15.4%

Clc1ccc2c(NCCNc3nc(N4CCCC4)nc4ccccc34)ccnc2c1
inactive: OVCAR-5 ovarian 23.6% | HS 578T breast 19.9% | NCI/ADR-RES ovarian 60.2% | MCF7 breast 28.5% | KM12 colon 10.9%
active: SR leukemia -22.6% | RPMI-8226 leukemia -18.2% | OVCAR-8 ovarian 3.61% | OVCAR-4 ovarian -7.19% | SK-OV-3 ovarian -63.3% | IGROV1 ovarian 3.56% | OVCAR-3 ovarian -65.8% | T-47D breast -14% | BT-549 breast -11.3% | MDA-MB-435 melanoma -41.3% | SW-620 colon 5.27% | HCT-116 colon -63.6% | HCC-2998 colon 7.18%

Clc1ccc(Nc2nccc(Nc3ccc4[nH]ncc4c3)n2)cc1
active: SR leukemia 2.66% | KM12 colon 9.06%
inactive: RPMI-8226 leukemia 18.3% | OVCAR-8 ovarian 22.1% | OVCAR-5 ovarian 64.9% | OVCAR-4 ovarian 49.3% | SK-OV-3 ovarian 88.4% | IGROV1 ovarian 46.9% | OVCAR-3 ovarian 52.1% | HS 578T breast 61.5% | NCI/ADR-RES ovarian 38.9% | T-47D breast 30.1% | BT-549 breast 53% | MDA-MB-435 melanoma 55.8% | SW-620 colon 33% | MCF7 breast 25% | HCT-116 colon 39.4% | HCC-2998 colon 94.3%

COc1ccc(C(=O)c2cc(OC)c(OC)c(OC)c2)cc1/C=C/C(=O)c1ccc(F)cc1
inactive: RPMI-8226 leukemia 23.3% | OVCAR-8 ovarian 53.3% | OVCAR-4 ovarian 77.8% | SK-OV-3 ovarian 93.5% | IGROV1 ovarian 91.7% | OVCAR-3 ovarian 61.4% | HS 578T breast 98% | NCI/ADR-RES ovarian 31.1% | T-47D breast 67.3% | BT-549 breast 81.2% | MDA-MB-435 melanoma 60.5% | MCF7 breast 19.6% | HCC-2998 colon 97.1% | KM12 colon 39.8%
active: SR leukemia 3.26% | OVCAR-5 ovarian 1.82% | SW-620 colon 9.38% | HCT-116 colon 1.33%

NC1=Nc2ccccc2N(O)N1
inactive: SR leukemia 105% | RPMI-8226 leukemia 107% | OVCAR-8 ovarian 104% | OVCAR-5 ovarian 92.4% | OVCAR-4 ovarian 99.8% | SK-OV-3 ovarian 90.9% | IGROV1 ovarian 105% | OVCAR-3 ovarian 111% | HS 578T breast 97.3% | NCI/ADR-RES ovarian 103% | T-47D breast 87.1% | BT-549 breast 95% | MDA-MB-435 melanoma 106% | SW-620 colon 105% | MCF7 breast 94.2% | HCT-116 colon 93.3% | HCC-2998 colon 91.3% | KM12 colon 104%

O=c1[nH]c(N2CCOCC2)nc2scc(-c3ccccc3)c12
inactive: SR leukemia 102% | RPMI-8226 leukemia 97.7% | OVCAR-8 ovarian 96.2% | OVCAR-5 ovarian 104% | OVCAR-4 ovarian 101% | SK-OV-3 ovarian 88% | IGROV1 ovarian 101% | OVCAR-3 ovarian 110% | HS 578T breast 102% | NCI/ADR-RES ovarian 98.1% | T-47D breast 80.7% | BT-549 breast 92.4% | MDA-MB-435 melanoma 91.7% | SW-620 colon 110% | MCF7 breast 92.2% | HCT-116 colon 98.3% | HCC-2998 colon 106% | KM12 colon 97.6%

COc1ccc2c(c1OC)C(=O)O[C@@H]2[C@H]1c2c(c(C#CC#Cc3ccc(F)c(F)c3)c3c(c2OC)OCO3)CCN1C
inactive: SR leukemia 60.2% | RPMI-8226 leukemia 67.3% | OVCAR-8 ovarian 87.9% | OVCAR-5 ovarian 96.5% | OVCAR-4 ovarian 99.9% | SK-OV-3 ovarian 76% | IGROV1 ovarian 90.1% | OVCAR-3 ovarian 104% | HS 578T breast 101% | NCI/ADR-RES ovarian 89.3% | T-47D breast 69.6% | BT-549 breast 78.2% | MDA-MB-435 melanoma 89.7% | SW-620 colon 104% | MCF7 breast 94% | HCT-116 colon 59.8% | HCC-2998 colon 88.5% | KM12 colon 83%

O=C(Cc1ccccc1)Nc1nnc(NC2CCN(c3nnc(NC(=O)Cc4ccccc4)s3)CC2)s1
inactive: SR leukemia 84.9% | RPMI-8226 leukemia 58.9% | OVCAR-8 ovarian 95.2% | OVCAR-5 ovarian 94.3% | OVCAR-4 ovarian 98.8% | SK-OV-3 ovarian 84% | IGROV1 ovarian 84.8% | OVCAR-3 ovarian 94.4% | HS 578T breast 78.6% | NCI/ADR-RES ovarian 98.4% | T-47D breast 84% | BT-549 breast 82% | MDA-MB-435 melanoma 102% | SW-620 colon 99.8% | MCF7 breast 87.4% | HCT-116 colon 89.2% | HCC-2998 colon 101% | KM12 colon 59.2%

COc1ccc2c(CCCc3ccc(Cl)cc3Cl)c3[n+](cc2c1OC)CCc1cc2c(cc1-3)OCO2
active: SR leukemia -38.6% | RPMI-8226 leukemia -24.5% | OVCAR-8 ovarian 0.597% | SK-OV-3 ovarian -8.36% | IGROV1 ovarian -8.37% | OVCAR-3 ovarian -48.4% | T-47D breast 3.35% | BT-549 breast -28% | MDA-MB-435 melanoma -71.2% | SW-620 colon 4.21% | MCF7 breast 6.01% | HCT-116 colon -11.6% | HCC-2998 colon -83.7% | KM12 colon -55.3%
inactive: OVCAR-5 ovarian 28.9% | OVCAR-4 ovarian 20.5% | HS 578T breast 32.9% | NCI/ADR-RES ovarian 76.4%

CC[n+]1c(/C=C/C=C2\N(C)c3ccccc3C2(C)C)sc2ccccc21
inactive: OVCAR-8 ovarian 12.8% | OVCAR-5 ovarian 27.4% | OVCAR-4 ovarian 19.9% | IGROV1 ovarian 32% | HS 578T breast 39.8% | NCI/ADR-RES ovarian 30.4% | SW-620 colon 17% | HCC-2998 colon 32.2%
active: SR leukemia -5.33% | RPMI-8226 leukemia -31% | SK-OV-3 ovarian -12.3% | OVCAR-3 ovarian 8.88% | T-47D breast 4.61% | BT-549 breast -2.69% | MDA-MB-435 melanoma 4.07% | MCF7 breast -26.9% | HCT-116 colon 7.25% | KM12 colon 3.17%

O=C(Cn1cncn1)Nc1ccc(-c2nc3ccccc3s2)cc1
inactive: SR leukemia 83.8% | RPMI-8226 leukemia 83.3% | OVCAR-8 ovarian 94.6% | OVCAR-5 ovarian 115% | OVCAR-4 ovarian 80.6% | SK-OV-3 ovarian 99.9% | IGROV1 ovarian 92.4% | OVCAR-3 ovarian 91% | HS 578T breast 103% | NCI/ADR-RES ovarian 102% | T-47D breast 64.9% | BT-549 breast 91.5% | MDA-MB-435 melanoma 105% | SW-620 colon 106% | MCF7 breast 36.1% | HCT-116 colon 95.4% | HCC-2998 colon 93.9% | KM12 colon 98.2%

COc1c(C(NC(=O)c2ccccc2)c2sccc2C)cc(Cl)c2cccnc12 (stereo not drawn)
inactive: SR leukemia 90% | RPMI-8226 leukemia 89.1% | OVCAR-8 ovarian 96.8% | OVCAR-5 ovarian 96.6% | OVCAR-4 ovarian 112% | SK-OV-3 ovarian 89.3% | IGROV1 ovarian 106% | OVCAR-3 ovarian 117% | HS 578T breast 98.6% | NCI/ADR-RES ovarian 98.2% | T-47D breast 90.8% | BT-549 breast 97.1% | MDA-MB-435 melanoma 108% | SW-620 colon 100% | MCF7 breast 100% | HCT-116 colon 84.1% | HCC-2998 colon 112% | KM12 colon 104%

— PubChem BioAssay (NCI)
